Test results reported in PubChem BioAssay (EPA / NIEHS).
Calls of active or inactive are those of the source. The calls were made as follows: active = hit-call score of the fitted dose curve at least 0.9, where 1 is the maximum; inactive = score below 0.9.

Key:
[1] = ATG_CRE_CIS: Attagene CIS-FACTORIAL HepG2 Assay for human cAMP Responsive Element (CRE) binding protein 3 (AID 2282926); conditions: HepG2 CRE cis-reporter, Attagene multiplexed mRNA; actives raise or lower the signal
Method in brief: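 Transfected HepG2 were treated for 24 hours, then RNA was extracted and reporter cDNA amplified with sequence-specific primers. Labelled fragments were separated by capillary electrophoresis, and the CRE signal was fitted bidirectionally with DMSO as baseline.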

[2] = biological target: CCAAT/enhancer-binding protein beta (Homo sapiens) (UniProt P17676); experiment: ATG_C_EBP_CIS: Attagene CIS-FACTORIAL HepG2 Assay for human CCAAT/Enhancer Binding Protein (C/EBP) beta (AID 2282927); conditions: HepG2 Attagene cis-factorial transcription factor reporter; actives raise or lower the signal
CCAAT/enhancer-binding protein beta (Homo sapiens), sequence (P17676 whole entry, looked up): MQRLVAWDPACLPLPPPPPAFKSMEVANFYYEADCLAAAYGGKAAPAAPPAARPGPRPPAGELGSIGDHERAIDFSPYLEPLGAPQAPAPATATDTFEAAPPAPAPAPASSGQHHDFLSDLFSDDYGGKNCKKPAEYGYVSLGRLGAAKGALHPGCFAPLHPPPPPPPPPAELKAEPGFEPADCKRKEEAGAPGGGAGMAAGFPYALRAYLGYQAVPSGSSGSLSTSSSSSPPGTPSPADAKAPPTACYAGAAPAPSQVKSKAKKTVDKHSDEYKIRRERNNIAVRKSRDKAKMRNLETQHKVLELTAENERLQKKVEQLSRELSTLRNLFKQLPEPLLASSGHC
Method in brief: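 HepG2, transient MRTU transfection, 24 h treatment. RT-PCR plus CE fluorescence; DMSO negative control, bidirectional fit.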

[3] = ATG_AP_1_CIS: Attagene CIS-FACTORIAL HepG2 Assay for human Activator Protein 1 (AP-1) (AID 2282931); conditions: HepG2 Attagene cis-factorial AP-1 reporter mRNA; actives raise or lower the signal
Method in brief: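 Endogenous transcription-factor activity in human HepG2 liver cells is read through a cis-promoter reporter transcript, sampled 24 h after dosing. Detection uses RT-PCR with capillary electrophoresis; values come from bidirectional fitting relative to DMSO.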

[4] = ATG_AP_2_CIS: Attagene CIS-FACTORIAL HepG2 Assay for human Activator Protein 2 (AP-2) (AID 2282932); conditions: HepG2 AP-2 cis-reporter, Attagene transcription factor profiling; actives raise or lower the signal
Method in brief: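 HepG2 cells transiently transfected with cis-element reporter units and exposed for 24 h. Reporter mRNA measured by RT-PCR, FAM labelling, HpaI digestion and capillary electrophoresis. Changes in either direction fitted relative to DMSO.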

[5] = ATG_BRE_CIS: Attagene CIS-FACTORIAL HepG2 Assay for human Bone Morphogenetic Protein (BMP) Response Element (BRE) (AID 2282933); conditions: HepG2 BMP response element reporter, Attagene transcription factor profiling; actives raise or lower the signal
Method in brief: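 Transient MRTU transfection of human HepG2 liver cells; 24 h compound treatment; total RNA isolated, reverse-transcribed, PCR-amplified, 6-FAM labelled, HpaI-cut, capillary electrophoresis. DMSO = negative control/baseline, bidirectional fit.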

[6] = ATG_E_Box_CIS: Attagene CIS-FACTORIAL HepG2 Assay for human Enhancer Box (E-box) (AID 2282936); conditions: HepG2 E-box cis-reporter transcription, actives raise or lower the signal
Method in brief: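 HepG2 cells transiently transfected with multiplexed cis-element reporter units, dosed 24 h; reporter mRNA quantified by RT-PCR, 6-FAM labelling, HpaI digestion and capillary electrophoresis. E-box (USF1) signal fitted bidirectionally vs DMSO.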

[7] = ATG_M_61_CIS: Attagene CIS-FACTORIAL HepG2 Assay for M61 Transcription Factor (Internal Marker) (AID 2282937); conditions: HepG2 Attagene CIS-FACTORIAL M61 internal marker reporter; actives raise or lower the signal
Method in brief: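 Cells were transfected with reporter units under cis-regulatory promoters, treated with chemicals for 24 h, then lysed for RNA. Reporter transcripts were quantified by RT-PCR and capillary electrophoresis, and activity was fitted bidirectionally against DMSO.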

[8] = ATG_EGR_CIS: Attagene CIS-FACTORIAL HepG2 Assay for human Early Growth Response 1 (EGR1) (AID 2282938); conditions: HepG2 Attagene CIS-FACTORIAL EGR reporter mRNA; actives raise or lower the signal
Method in brief: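 Endogenous TF activity in HepG2 liver cells was gauged through cis-promoter reporter constructs transiently transfected. After 24 h dosing, reporter mRNA was quantified by RT-PCR and capillary electrophoresis, and curves fitted in both directions versus DMSO.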

[9] = ATG_Ets_CIS: Attagene CIS-FACTORIAL HepG2 Assay for human Erythroblast Transformation Specific (ETS) (AID 2282941); conditions: HepG2 ETS cis-reporter transcription, actives raise or lower the signal
Method in brief: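 After transient cis-reporter transfection, HepG2 cells receive test chemical for 24 h. Reporter mRNA levels, measured by RT-PCR and capillary electrophoresis fluorescence, are analysed bidirectionally relative to the DMSO baseline.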

[10] = ATG_FoxO_CIS: Attagene CIS-FACTORIAL HepG2 Assay for human Forkhead box O (FoxO) (AID 2282943); conditions: HepG2 Attagene cis-reporter, FoxO element, mRNA; actives raise or lower the signal
Method in brief: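 Transfected HepG2 reporter cells exposed to test chemical for 24 h; reporter RNA measured by reverse transcription, PCR and fluorescent capillary electrophoresis; curves fitted for increases and decreases against DMSO.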

[11] = ATG_GATA_CIS: Attagene CIS-FACTORIAL HepG2 Assay for human GATA Binding Protein (AID 2282944); conditions: HepG2 GATA cis-element reporter, Attagene multiplex mRNA; actives raise or lower the signal
Method in brief: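 Transient MRTU transfection, HepG2, 24 h compound exposure. Total RNA → oligo(dT) RT → PCR → 6-FAM primer extension → HpaI cut → CE. Bidirectional fit vs DMSO.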

[12] = ATG_M_32_CIS: Attagene CIS-FACTORIAL HepG2 Assay for M32 Transcription Factor (Internal Marker) (AID 2282949); conditions: HepG2 Attagene cis-factorial M32 reporter, mRNA; actives raise or lower the signal;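 also: background control marker of the multiplexed CIS panel rather than a real target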
Method in brief: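 Fluorescent capillary electrophoresis peaks of HpaI-digested, FAM-labelled RT-PCR reporter products give the signal. Source: transiently transfected human liver HepG2 cells, 24 h after chemical dosing; bidirectional fitting against DMSO.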

[13] = ATG_M_06_CIS: Attagene CIS-FACTORIAL HepG2 Assay for M06 Transcription Factor (Internal Marker) (AID 2282950); conditions: HepG2 Attagene CIS-FACTORIAL M06 internal marker reporter; actives raise or lower the signal
Method in brief: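 Read-out is fluorescence of labelled reporter cDNA fragments resolved by capillary electrophoresis after RT-PCR. Cells: HepG2 carrying transfected cis-promoter reporter units, treated 24 h. Gain or loss of signal fitted relative to DMSO.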

[14] = ATG_MRE_CIS: Attagene CIS-FACTORIAL HepG2 Assay for human Metal Responsive Element (MRE) (AID 2282954); conditions: HepG2 MRE cis-reporter transcription, Attagene multiplex; actives raise or lower the signal
Method in brief: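 HepG2 cells transiently transfected with cis-element-driven reporter units; mRNA measured 24 h after dosing. Reporter transcripts quantified by RT-PCR, FAM labelling, HpaI digestion and capillary electrophoresis; bidirectional fit versus DMSO.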

[15] = biological target: Paired box protein Pax-6 (Homo sapiens) (UniProt P26367); experiment: ATG_Pax6_CIS: Attagene CIS-FACTORIAL HepG2 Assay for human Paired Box 6 (PAX6) (AID 2282956); conditions: HepG2 CIS-FACTORIAL PAX6 reporter transcription, RNA readout; actives raise or lower the signal
Paired box protein Pax-6 (Homo sapiens), sequence (P26367 whole entry, looked up): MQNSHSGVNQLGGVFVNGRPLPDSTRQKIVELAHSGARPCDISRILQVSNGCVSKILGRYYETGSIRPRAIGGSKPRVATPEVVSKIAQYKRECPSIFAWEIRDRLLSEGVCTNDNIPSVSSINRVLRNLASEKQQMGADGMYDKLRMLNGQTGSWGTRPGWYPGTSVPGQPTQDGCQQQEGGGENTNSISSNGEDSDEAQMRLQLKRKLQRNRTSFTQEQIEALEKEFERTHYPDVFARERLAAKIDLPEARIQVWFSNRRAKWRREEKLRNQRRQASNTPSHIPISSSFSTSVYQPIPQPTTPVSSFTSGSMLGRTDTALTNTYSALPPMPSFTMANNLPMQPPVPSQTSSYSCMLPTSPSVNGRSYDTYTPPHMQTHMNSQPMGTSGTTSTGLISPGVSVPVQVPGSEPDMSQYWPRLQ
Method in brief: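 After twenty-four hours of chemical exposure, transfected HepG2 cells are harvested for RNA. Cis-promoter reporter transcripts are amplified, fluorescently labelled and sized by capillary electrophoresis, with gain and loss of signal scored against DMSO.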

[16] = ATG_PXRE_CIS: Attagene CIS-FACTORIAL HepG2 Assay for human Pregnane X Receptor Element (PXRE) (AID 2282957); conditions: HepG2 Attagene CIS-FACTORIAL PXRE reporter, mRNA; actives raise or lower the signal
Method in brief: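 Multiplexed cis-reporter assay in transiently transfected human HepG2 cells; 24 h chemical exposure. Reporter transcripts quantified by RT-PCR with fluorescent labeling and capillary electrophoresis.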

[17] = biological target: Transcription factor Sp1 (Homo sapiens) (UniProt P08047); experiment: ATG_Sp1_CIS: Attagene CIS-FACTORIAL HepG2 Assay for human Specificity Protein 1 (Sp1) (AID 2282961); conditions: HepG2 Sp1 cis-reporter transcription, actives raise or lower the signal
Transcription factor Sp1 (Homo sapiens), sequence (P08047 whole entry, looked up): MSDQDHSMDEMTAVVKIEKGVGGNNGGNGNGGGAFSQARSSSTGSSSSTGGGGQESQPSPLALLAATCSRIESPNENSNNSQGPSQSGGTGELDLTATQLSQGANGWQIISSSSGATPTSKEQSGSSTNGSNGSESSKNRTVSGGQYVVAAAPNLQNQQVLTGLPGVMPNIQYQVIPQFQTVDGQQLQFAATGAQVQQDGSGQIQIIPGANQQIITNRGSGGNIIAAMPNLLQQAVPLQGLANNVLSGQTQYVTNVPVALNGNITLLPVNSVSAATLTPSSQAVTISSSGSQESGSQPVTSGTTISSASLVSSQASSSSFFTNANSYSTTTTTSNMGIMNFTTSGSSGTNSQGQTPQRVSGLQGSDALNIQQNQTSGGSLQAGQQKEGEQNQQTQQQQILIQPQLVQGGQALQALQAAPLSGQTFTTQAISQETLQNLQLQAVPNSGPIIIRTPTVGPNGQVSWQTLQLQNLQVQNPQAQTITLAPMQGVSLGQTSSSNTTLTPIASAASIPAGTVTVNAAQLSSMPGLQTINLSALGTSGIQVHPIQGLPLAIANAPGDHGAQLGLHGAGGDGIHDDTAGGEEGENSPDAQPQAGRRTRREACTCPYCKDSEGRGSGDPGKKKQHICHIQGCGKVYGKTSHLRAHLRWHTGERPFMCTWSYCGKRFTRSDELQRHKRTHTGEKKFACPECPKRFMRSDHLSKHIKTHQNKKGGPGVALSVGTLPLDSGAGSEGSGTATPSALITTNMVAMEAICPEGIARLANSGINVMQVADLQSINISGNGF
Method in brief: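 Endogenous Sp1 activity was gauged in human liver HepG2 cells bearing transfected reporter units under a cis-regulating promoter. After 24 h dosing, reporter mRNA was quantified by RT-PCR with capillary electrophoresis, and activity fitted bidirectionally versus DMSO.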

[18] = ATG_SREBP_CIS: Attagene CIS-FACTORIAL HepG2 Assay for human Sterol Regulatory Element Binding (SREBP) (AID 2282962); conditions: HepG2 Attagene cis-factorial SREBP reporter, mRNA; actives raise or lower the signal
Method in brief: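 Twenty-four hours after chemical dosing of transfected HepG2 cultures, reporter RNA was converted to cDNA, amplified, end-labelled with 6-FAM and resolved by capillary electrophoresis. Responses were fitted relative to DMSO.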

[19] = biological target: Signal transducer and activator of transcription 3 (Homo sapiens) (UniProt P40763); experiment: ATG_STAT3_CIS: Attagene CIS-FACTORIAL HepG2 Assay for human Signal Transducer and Activator of Transcription 3 (STAT3) (AID 2282963); conditions: HepG2, Attagene cis-factorial STAT3 reporter transcription; actives raise or lower the signal
Signal transducer and activator of transcription 3 (Homo sapiens), sequence (P40763 whole entry, looked up): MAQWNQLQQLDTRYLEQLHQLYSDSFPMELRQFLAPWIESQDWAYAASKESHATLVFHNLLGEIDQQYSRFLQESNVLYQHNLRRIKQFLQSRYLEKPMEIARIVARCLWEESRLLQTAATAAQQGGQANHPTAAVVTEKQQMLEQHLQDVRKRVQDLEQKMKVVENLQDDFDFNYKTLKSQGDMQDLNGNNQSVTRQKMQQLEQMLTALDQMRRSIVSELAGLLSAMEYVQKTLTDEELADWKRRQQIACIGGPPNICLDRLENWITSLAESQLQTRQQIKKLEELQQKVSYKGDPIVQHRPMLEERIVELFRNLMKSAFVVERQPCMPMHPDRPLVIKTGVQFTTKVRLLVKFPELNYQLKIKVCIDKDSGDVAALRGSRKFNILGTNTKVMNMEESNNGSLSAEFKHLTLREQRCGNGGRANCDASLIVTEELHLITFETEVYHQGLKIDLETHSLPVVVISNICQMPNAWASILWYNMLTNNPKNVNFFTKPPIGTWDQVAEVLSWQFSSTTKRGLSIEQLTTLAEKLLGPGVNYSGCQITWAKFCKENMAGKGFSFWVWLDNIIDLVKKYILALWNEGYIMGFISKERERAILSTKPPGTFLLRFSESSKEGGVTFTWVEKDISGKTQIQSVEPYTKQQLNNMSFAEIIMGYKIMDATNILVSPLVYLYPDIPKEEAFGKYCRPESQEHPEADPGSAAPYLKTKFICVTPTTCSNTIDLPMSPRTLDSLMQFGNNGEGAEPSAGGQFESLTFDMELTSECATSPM
Method in brief: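 HepG2 cells transiently transfected with multiple cis-element-driven reporter units report endogenous transcription factor activity. After 24 h compound exposure, reporter mRNA is measured by RT-PCR, 6-FAM labelling, HpaI digestion and capillary electrophoresis. Fitted bidirectionally versus DMSO.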

[20] = ATG_TAL_CIS: Attagene CIS-FACTORIAL HepG2 Assay for human TAL Basal Promoter (AID 2282966); conditions: HepG2 Attagene cis-factorial TAL promoter reporter; actives raise or lower the signal;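 also: background control endpoint measuring basal TAL promoter reporter mRNA not a specific factor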
Method in brief: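 Steps: transfect HepG2 with multiple reporter transcription units; dose 24 h; isolate RNA, reverse-transcribe, PCR-amplify, label with 6-FAM, digest with HpaI; resolve by capillary electrophoresis. Bidirectional fitting against DMSO baseline.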

Measured: AC50

Cc1ccnc(N)c1
active: [16] 44.6 µM
inactive: all other assays above

CC(=O)CCc1ccccc1
inactive: all assays above

CCCOCCC
inactive: all assays above

CCc1cc(C(N)=S)ccn1
active: [16] 157 µM
inactive: all other assays above

CN(C)c1ccc(C(c2ccccc2)c2ccc(N(C)C)cc2)cc1
active: [3] 100 µM | [5] 100 µM | [16] 3.06 µM
inactive: all other assays above

[O-][n+]1ccc(Cl)cc1
inactive: all assays above

CCCCCCC1CCCC(=O)O1 (stereo not given)
active: [6] 75.2 µM | [16] 37.5 µM
inactive: all other assays above
